# About 83,000 compounds went through this panel and 20% of them were active in at least one assay; those are over-represented in the sample as a whole.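 Method: cells in 96-well plates; compound added at one concentration; 48 h incubation; percent growth measured; values under 10 scored active.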 Unmarked numbers belong to inactive results. Activity calls are given as the source filed them.
# Columns and labels:
# Assay in all cases: NCI-60 one-dose screen, 48 h (100 = growth as untreated, 0 = no growth, -100 = all killed)
# Conditions in all cases: 10 µM unless noted
# HCT-15 colon = system: HCT-15 colon
# HT29 colon = system: HT29 colon
# SNB-75 CNS = system: SNB-75 CNS
# SNB-19 CNS = system: SNB-19 CNS
# U251 CNS = system: U251 CNS
# PC-3 prostate = system: PC-3 prostate
# SK-MEL-5 melanoma = system: SK-MEL-5 melanoma
# UACC-62 melanoma = system: UACC-62 melanoma
# LOX IMVI melanoma = system: LOX IMVI melanoma
# SK-MEL-28 melanoma = system: SK-MEL-28 melanoma
# SK-MEL-2 melanoma = system: SK-MEL-2 melanoma
# EKVX NSCLC = system: EKVX NSCLC
# SN12C renal = system: SN12C renal
# UO-31 renal = system: UO-31 renal
# TK-10 renal = system: TK-10 renal
# ACHN renal = system: ACHN renal
# CAKI-1 renal = system: CAKI-1 renal
# A498 renal = system: A498 renal
# CCRF-CEM leukemia = system: CCRF-CEM leukemia
# MOLT-4 leukemia = system: MOLT-4 leukemia
Structure (SMILES),growth (HCT-15 colon),growth (HT29 colon),growth (SNB-75 CNS),growth (SNB-19 CNS),growth (U251 CNS),growth (PC-3 prostate),growth (SK-MEL-5 melanoma),growth (UACC-62 melanoma),growth (LOX IMVI melanoma),growth (SK-MEL-28 melanoma),growth (SK-MEL-2 melanoma),growth (EKVX NSCLC),growth (SN12C renal),growth (UO-31 renal),growth (TK-10 renal),growth (ACHN renal),growth (CAKI-1 renal),growth (A498 renal) [%],growth (CCRF-CEM leukemia),growth (MOLT-4 leukemia)
CCN(CC)c1ccc(/C=N\NC(=O)c2cccc(Nc3ccnc(C(F)(F)F)c3)c2)c(O)c1,28.7%,11.7%,34.7%,15.9%,13.1%,18.9%,-52.2% (active),-12.2% (active),-6.15% (active),64.8%,87.5%,26.6%,18.2%,7.3% (active),42.8%,12.1%,55.6%,53,15.7%,77.5%
COc1cc(/C=C2\CN(S(=O)(=O)c3ccc(C)cc3)C/C(=C\c3cc(CN4CCCCC4)c(O)c(OC)c3)C2=O)cc(CN2CCCCC2)c1O,-86.1% (active),-66.5% (active),-83.9% (active),-57.7% (active),-89.6% (active),-39.9% (active),-88.9% (active),-63.5% (active),-74.5% (active),-85.8% (active),-73.7% (active),-81% (active),-76.5% (active),-89.1% (active),-93.4% (active),-98.9% (active),-89% (active),90,-6.3% (active),-23.7% (active)
CC1(C)O[C@H]2OC3CCC(=O)CC3(O)[C@H]2O1 (stereo not given in full),111%,98.6%,95.1%,107%,96.5%,82%,98.8%,107%,96.7%,120%,102%,112%,103%,79.5%,97.7%,110%,101%,95.1,106%,112%
Cc1ccc(/C=C(\C#N)C(=O)Nc2ncc(Cc3cc(Cl)ccc3Cl)s2)o1,59%,97%,-0.376% (active),27.6%,32.2%,38.8%,51.6%,6.39% (active),11.9%,88.9%,45.9%,60.4%,58.9%,31.7%,44.1%,45.4%,23.7%,40.5,55.4%,40.7%
CN1CCN(CCOc2ccc(-c3cnc4c(-c5ccc(C(F)(F)F)cc5)cnn4c3)cc2)CC1,-33.6% (active),-15.5% (active),96.1%,61.4%,1.48% (active),28.3%,64.4%,72.4%,-89.9% (active),85.1%,63.3%,60.1%,53.7%,38.1%,67.4%,58.8%,31%,69.5,-13.7% (active),-51.3% (active)
O=C(Cn1cc(CN2C(=O)c3ccccc3S2(=O)=O)nn1)Nc1cccc(Cl)c1,98.2%,109%,87.8%,115%,112%,104%,106%,97.4%,89.5%,105%,96.7%,103%,110%,101%,103%,102%,98.5%,110,104%,107%
O=C1NC(=C(Cl)Cl)/C(=N/S(=O)(=O)N2CCCCC2)N1,-79% (active),-75.8% (active),93.5%,60.9%,-45.1% (active),28.5%,82%,46.6%,-56.6% (active),-32.7% (active),40.7%,-23.9% (active),23.5%,39.7%,13.9%,26.8%,46%,132,-63.3% (active),-48.7% (active)
CCCNc1nc2ccccc2c2c(=O)c3cccc(Cl)c3sc12,89.7%,81.8%,82.3%,110%,97.9%,88.5%,97.6%,84.3%,90.2%,115%,102%,85.1%,105%,66.9%,129%,92.7%,71.7%,124,92.2%,93.9%

# Reference: PubChem BioAssay (NCI)
